# Source: the supplement of paper PMC10941209
# Unmarked numbers belong to inactive results.
# System: Toxoplasma gondii RH 2F1 tachyzoites (intracellular in HFF)
# Test: parasite survival relative to DMSO control; higher = less antiparasitic activity, active = 20 or less
# Conditions: 1 µM; 72 h
# Description: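 Primary single-dose screen of the MMV Pandemic Response Box at 1 uM against T. gondii RH-2F1 (beta-galactosidase) tachyzoites in HFF cells, 72 h at 37 C. Parasite growth read by CPRG absorbance at 570 nm and normalised to DMSO-treated infected controls (% survival); pyrimethamine was the reference drug. The paper calls at least 80% inhibition a hit.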
row,Compound,parasite survival
1,CCn1cc(C(=O)O)c(=O)c2cc(F)c(N3CCNC(C)C3)c(F)c21 (stereo not given),76%
2,Nc1nc(N)c2c(Sc3ccccc3)cccc2n1,11.4% (active)
3,COc1ccc2c(c1)cc(CNC(=O)c1cc3ccccc3o1)n2CC(=O)O,64.2%
4,CCCCN1C[C@H](O)[C@@H](O)[C@H](O)[C@H]1CO,61.5%
5,CC[C@@H](CO)NCCN[C@@H](CC)CO,55.4%
6,Nc1cc(N)c2nc(-c3ccccc3)c(Nc3ccc(F)cc3)nc2c1,7.94% (active)
7,CC(=O)Nc1cc(NS(=O)(=O)c2ccc(Cl)cc2)cc2c(Cl)[nH]nc12,52%
8,COc1cc(NCc2ccc3nc(N)nc(N)c3c2C)cc(OC)c1OC,3.86% (active)
9,CC(Oc1ccc(Cl)cc1Cl)C(=O)NCc1ccc2c(c1)OCO2 (stereo not given),31.2%
10,Fc1ccc2c(/C=C/c3nnn[nH]3)c[nH]c2c1,47.3%
11,Clc1ccc(Cn2c(CN3CCCC3)nc3ccccc32)cc1,42.2%
12,COc1ccc2cc3[n+](cc2c1OCCN(CCn1cncn1)Cc1ccc(F)cc1F)CCc1cc2c(cc1-3)OCO2,47.3%
13,CC[C@@H]1C(=O)OC[C@@H]1Cc1cncn1C,45.1%
14,Nc1nc(-c2ccccc2)nc2c1ncn2[C@@H]1O[C@H](COS(=O)(=O)NC(=O)c2ccccc2O)[C@@H](O)[C@H]1O,60.7%
15,Fc1cccc(Cl)c1C1CC(c2ccc(Cl)cc2)Nc2nnnn21 (stereo not given),79.9%
16,CC1CN(c2ncnc3c2c(-c2ccccc2)cn3-c2ccc(F)cc2)CC(C)O1 (stereo not given),34.4%
17,O=C(O)COc1cccc2c1CC[C@](O)(COC(=O)N(c1ccccc1)c1ccccc1)C2,76.3%
18,CCCCCCCCC(CP(=O)(O)C(C)N)C(=O)O (stereo not given),62.7%
19,C=C[C@]1(C)C[C@@H](OC(=O)CS[C@@H]2C[C@H]3CC[C@@H](C2)N3C)[C@]2(C)[C@H](C)CC[C@]3(CCC(=O)[C@H]32)[C@@H](C)[C@@H]1O,18.1% (active)
20,Cc1[nH]c2ccccc2c1CCNCc1ccc(/C=C/C(=O)NO)cc1,4.12% (active)

row,Compound,parasite survival
1,CCCCCCCCCN1C[C@@H](O)[C@H](O)[C@@H](O)[C@@H]1CO,56.8%
2,O=C(Nc1nnc(-c2ccc(Cl)cc2)o1)c1nc2ccccc2s1,62.5%
3,CCCCc1ccc(-c2cc(C(=O)O)cc(-c3ccc(Cl)cc3)n2)cc1,40.8%
4,O=S(=O)(Nc1ccc(O)cc1)c1cccc2cccnc12,64.4%
5,CCC(C)NCC(O)Cn1c2ccc(Cl)cc2c2cc(Cl)ccc21 (stereo not given),26.8%
6,CCCCc1ccc(C(=O)O)nc1,54.6%
7,CC(C)(C)c1ccc(C(=O)NC(=O)N2CCCc3ccccc32)cc1,49.9%
8,c1cnc(NCc2ccc(CNc3ncccn3)cc2)nc1,71.1%
9,O=C1NC(=S)N/C1=C\c1cc(Br)cc(Br)c1O,71.6%
10,CC1(C)[C@H](C(=O)O)N2C(=O)C[C@H]2S1(=O)=O,35.7%
11,CCCc1ccc(-c2cc3cn([C@H]4C[C@H](O)[C@@H](CO)O4)c(=O)nc3o2)cc1,61.6%
12,O=C1[C@H](CC[C@H](O)c2ccc(F)cc2)[C@@H](c2ccc(O)cc2)N1c1ccc(F)cc1,91.5%
13,O=C(/C(=C/c1ccc(Cl)cc1Cl)n1ccnc1)c1ccc(Cl)cc1,10.2% (active)
14,Nc1nc(-c2ccccc2)nc2[nH]nc(Nc3ccc(C(F)(F)F)cc3)c12,35.1%
15,CNc1nc(=O)[nH]cc1F,60.5%
16,O=C(Nc1nnc(-c2ccc(Cl)cc2)o1)c1ccc(F)cc1,41.1%
17,C[C@H]1[C@@H](c2cccc(C(F)(F)F)c2)OC(=O)N1C(=O)NCc1cncc2ccccc12,40.6%
18,CC(C)n1cnc2c(NCc3ccccc3)nc(NCc3ccccc3)nc21,39.1%
19,O=c1cc(NCCCN[C@@H]2CCOc3c(Br)cc(Br)cc32)[nH]c2ccsc12,30.7%
20,CO[C@@]1(NC(=O)Cc2cccs2)C(=O)N2C(C(=O)O)=C(COC(N)=O)CS[C@@H]21,61.6%
